The test system of experiment [1] is TRPC4 beta (transient receptor potential cation channel C4), mouse. The experiment is described as follows: TRPC4 cation channel opening, retest – cell-based, Fluo4 calcium, HEK293 TRPC4beta/mu-opioid, duplicates, 10 µM, confirmation (AID 2426;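 active means fluorescence ratio normalized to control raised more than 50% in primary screen plus both repeat runs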;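 on activation: percent rise of integrated ratio over buffer wells lacking compound which define 0%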). Particulars: Fluo4 calcium fluorescence, at 10 µM; active compounds read high.
The subject of experiment [2] is transient receptor potential cation channel C4 beta (TRPC4), mouse. The experiment is described as follows: TRPC4 cation channel opening, second retest – cell-based, second round, Fluo4, HEK293 TRPC4beta/mu-opioid, 1 µM, confirmation (AID 2461;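 active means primary screen active and over 50% activation in each of two duplicate runs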;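 on activation: 0% = wells without test compound as baseline of integrated fluorescence ratio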). The settings on record: Fluo4 calcium fluorescence, at 1 µM; active compounds read high.
The subject of experiment [3] is TRPC4 (transient receptor potential cation channel C4 beta), mouse. The experiment is described as follows: potentiation of DAMGO EC20 TRPC4 response – cell-based, second round, Fluo-4, HEK293 TRPC4beta/mu-opioid, 1 µM, confirmation (AID 2554;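 active means primary screen hit whose fluorescence ratio, in both repeats, exceeds the weak agonist control mean by 3 SD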). Particulars: DAMGO EC20, Fluo-4 calcium flux, at 1 µM; active compounds read high. A general note: Calcium flux is commonly read through the fluorescence of an indicator in the cells.

Experiment [4] concerns TRPC4 beta (transient receptor potential cation channel C4), mouse. The experiment is described as follows: potentiation of DAMGO EC20 TRPC4 response – cell-based, Fluo-4, HEK293 TRPC4beta/mu-opioid, confirmation (AID 2555). The settings on record: DAMGO EC20, Fluo-4 calcium flux, at 10 µM; active compounds read high.
For experiment [5], the target named is Short transient receptor potential channel 4 (Mus musculus) (UniProt Q9QUQ5). The experiment is described as follows: blockers of DAMGO-evoked TRPC4 calcium flux – cell-based, Fluo4, HEK293 TRPC4beta/mu-opioid, confirmation (AID 2636;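 active means calcium signal cut by more than 3 SD below the full-agonist control yet still positive, in both repeats and the earlier primary screen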). The settings on record: at 10 µM; active compounds read high.
Chain of Short transient receptor potential channel 4 (Mus musculus) (Q9QUQ5 whole entry, looked up): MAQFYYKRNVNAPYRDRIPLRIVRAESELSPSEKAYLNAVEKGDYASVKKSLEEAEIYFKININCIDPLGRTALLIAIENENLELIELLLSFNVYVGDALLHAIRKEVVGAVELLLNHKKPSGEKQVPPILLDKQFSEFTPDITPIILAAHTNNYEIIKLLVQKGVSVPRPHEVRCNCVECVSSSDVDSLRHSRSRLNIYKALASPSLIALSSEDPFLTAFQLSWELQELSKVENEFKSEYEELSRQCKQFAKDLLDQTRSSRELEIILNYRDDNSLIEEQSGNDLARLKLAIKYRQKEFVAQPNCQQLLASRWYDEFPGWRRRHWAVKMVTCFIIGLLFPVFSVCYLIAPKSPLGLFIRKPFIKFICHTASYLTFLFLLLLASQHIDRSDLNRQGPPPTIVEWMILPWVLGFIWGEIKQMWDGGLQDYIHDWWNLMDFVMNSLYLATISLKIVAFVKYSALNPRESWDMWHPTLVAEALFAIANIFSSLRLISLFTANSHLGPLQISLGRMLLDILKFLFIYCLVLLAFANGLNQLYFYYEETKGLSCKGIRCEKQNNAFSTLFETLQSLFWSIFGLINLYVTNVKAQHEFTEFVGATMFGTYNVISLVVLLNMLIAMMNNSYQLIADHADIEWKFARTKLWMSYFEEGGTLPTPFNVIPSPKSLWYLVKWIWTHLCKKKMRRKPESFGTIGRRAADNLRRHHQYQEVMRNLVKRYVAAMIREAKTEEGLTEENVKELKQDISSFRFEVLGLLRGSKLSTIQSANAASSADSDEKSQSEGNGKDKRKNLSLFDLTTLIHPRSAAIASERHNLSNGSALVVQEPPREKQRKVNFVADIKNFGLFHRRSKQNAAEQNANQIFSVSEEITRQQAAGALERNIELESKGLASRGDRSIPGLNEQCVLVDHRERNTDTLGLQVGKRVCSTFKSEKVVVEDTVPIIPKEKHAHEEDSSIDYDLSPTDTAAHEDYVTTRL
For experiment [6] the target is unchanged. In words: blockers of DAMGO-evoked TRPC4 calcium flux – cell-based, second round, Fluo4, HEK293 TRPC4beta/mu-opioid, 1 µM, confirmation (AID 2637;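 active means calcium signal ratio cut to more than 3 SD under the fully stimulated control mean yet still positive, in both repeats and the primary screen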). The settings on record: at 1 µM; active compounds read high.
For experiment [7] the target is unchanged. In words: potentiation of DAMGO-evoked TRPC4 calcium signal – cell-based, HEK293 TRPC4/mu-opioid, Fluo-4 calcium, EC20 DAMGO, dose response (AID 434941;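 active means earlier screen potentiator hit that boosts the TRPC4 ion channel at some dose, with a dose response; inactive means no potentiation, no dose response, or not a prior hit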;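 further: calcium entry triggered by an EC20 dose of DAMGO at the co-expressed mu-opioid receptor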).
Experiment [8] has the same target. In words: block of DAMGO-driven TRPC4 calcium entry – cell-based, HEK293 TRPC4/mu-opioid, Fluo-4 calcium, dose response (AID 434942;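 active means primary screen inhibitor hit that blocks the TRPC4 channel at some tested dose, yielding a dose curve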).
Experiment [9] has as its target Short transient receptor potential channel 6 (Mus musculus) (UniProt Q61143). In words: TRPC6 blockade by TRPC4 inhibitor hits – cell-based, HEK293, membrane potential dye, duplicate, selectivity assay for TRPC4 inhibitor project, confirmation (AID 434948;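 active means active in primary screen and both duplicates, each dropping signal beyond three positive-control SD with fluorescence still positive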). Particulars: HEK293 TRPC6, membrane potential dye fluorescence, at 10 µM, stimulated with maximal-effect acetylcholine; active compounds read high.

The target is the same in experiment [10]. In words: TRPC6 opening by TRPC4 activator hits – cell-based, HEK293, membrane potential dye, duplicate, selectivity assay for TRPC4 activator project, confirmation (AID 434950;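 active means membrane potential signal rise above negative control mean plus 3 SD in both duplicates, also active in the earlier TRPC4 screen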;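 on activation: 0% = buffer only wells and 100% = acetylcholine maximal-effect wells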). Particulars: HEK293 TRPC6, membrane potential fluorescence, at 10 µM; activation: active compounds read high; outcome: activation.
Experiment [11] has the same target. In words: positive modulators of mouse TRPC6 channel – HEK293 cells, membrane potential dye, duplicate, selectivity assay for TRPC4 potentiator project, confirmation (AID 434952;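 active means compound raising the membrane signal above positive-control mean plus 3 SD in both repeats, and a primary screen hit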). Particulars: HEK293 TRPC6, membrane potential dye fluorescence, at 10 µM, maximal acetylcholine added after compound; active compounds read high.
Experiment [12] deals with Short transient receptor potential channel 4 (Mus musculus) (UniProt Q9QUQ5). In words: calcium flux activators in TRPC4/5HT1a cells, counter-screen for TRPC4 activator project, cell-based, second counter screen, HEK293 TRPC4/5HT1a, Fluo-4 (AID 434977;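 active means calcium signal rise above buffer-control mean plus 5 SD in both duplicates, and also a hit in the primary screen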;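 on activation: plate controls were assay buffer for no effect and maximal serotonin response for full effect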). The settings on record: Fluo-4 calcium flux, at 10 µM; active compounds read high.
Experiment [13] can be described thus: serotonin-gated TRPC4 signal block – cell-based, second counter screen, HEK293 TRPC4/5HT1a, Fluo-4, counter-screen for TRPC4 inhibitor project, confirmation (AID 434978;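 active means primary screen active whose calcium signal fell more than 3 SD beyond the full-serotonin control mean in both duplicate plates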;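 further: serotonin given first at submaximal then at maximal dose after compound preincubation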). Particulars: Fluo-4 calcium flux, at 10 µM, serotonin added to trigger calcium flux; active compounds read high. A general note: The purpose of a counterscreen is to sort out artefacts and off-target activity.

Experiment [14] concerns TRPC4 (mouse), co-expressed with 5HT1a in HEK293. In words: enhancement of serotonin-evoked TRPC4 response – cell-based, second counter screen, HEK293 TRPC4/5HT1a, Fluo-4, counter-screen for TRPC4 potentiator project, confirmation (AID 434979;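 active means signal rise over 3 SD above mean of control wells given weak agonist, in both repeats and first screen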). Particulars: Fluo-4 calcium flux, at 10 µM, serotonin added at its EC20 dose; active compounds read high.
A short description of experiment [15]: nonspecific calcium rise without TRPC4 – cell-based, HEK293 mu-opioid receptor line, counter-screen for TRPC4 activator project, confirmation (AID 449723;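 active means hit in primary screen, with calcium signal over 5 SD above buffer well mean in both duplicates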;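 further: counter screen cells carry the mu-opioid receptor alone and lack TRPC4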). Particulars: HEK293 mu-opioid cells, Fluo-4 calcium fluorescence, at 10 µM; active compounds read high.
Experiment [16] in a line: nonspecific potentiation of DAMGO calcium response – cell-based, HEK293 mu-opioid receptor line, counter-screen for TRPC4 allosteric potentiator project, confirmation (AID 449724;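 active means calcium signal rise more than 3 SD above the low-dose agonist control mean, in both duplicate plates and the primary screen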;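 further: HEK293 cells carrying mu-opioid receptor only with no TRPC4 channel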). Particulars: HEK293 mu-opioid receptor cells, Fluo-4 calcium flux, at 10 µM, compound added before EC20 DAMGO stimulus; active compounds read high.

For part of these data: Measured potencies and affinities stand elsewhere. Active and inactive are the calls of the source.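 How the source made its calls, unless noted: active means primary screen hit whose calcium fluorescence ratio, in both repeats, exceeds the weak agonist control mean by 3 SD; inactive means the rest.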

Chain of Short transient receptor potential channel 6 (Mus musculus) (Q61143 whole entry, looked up): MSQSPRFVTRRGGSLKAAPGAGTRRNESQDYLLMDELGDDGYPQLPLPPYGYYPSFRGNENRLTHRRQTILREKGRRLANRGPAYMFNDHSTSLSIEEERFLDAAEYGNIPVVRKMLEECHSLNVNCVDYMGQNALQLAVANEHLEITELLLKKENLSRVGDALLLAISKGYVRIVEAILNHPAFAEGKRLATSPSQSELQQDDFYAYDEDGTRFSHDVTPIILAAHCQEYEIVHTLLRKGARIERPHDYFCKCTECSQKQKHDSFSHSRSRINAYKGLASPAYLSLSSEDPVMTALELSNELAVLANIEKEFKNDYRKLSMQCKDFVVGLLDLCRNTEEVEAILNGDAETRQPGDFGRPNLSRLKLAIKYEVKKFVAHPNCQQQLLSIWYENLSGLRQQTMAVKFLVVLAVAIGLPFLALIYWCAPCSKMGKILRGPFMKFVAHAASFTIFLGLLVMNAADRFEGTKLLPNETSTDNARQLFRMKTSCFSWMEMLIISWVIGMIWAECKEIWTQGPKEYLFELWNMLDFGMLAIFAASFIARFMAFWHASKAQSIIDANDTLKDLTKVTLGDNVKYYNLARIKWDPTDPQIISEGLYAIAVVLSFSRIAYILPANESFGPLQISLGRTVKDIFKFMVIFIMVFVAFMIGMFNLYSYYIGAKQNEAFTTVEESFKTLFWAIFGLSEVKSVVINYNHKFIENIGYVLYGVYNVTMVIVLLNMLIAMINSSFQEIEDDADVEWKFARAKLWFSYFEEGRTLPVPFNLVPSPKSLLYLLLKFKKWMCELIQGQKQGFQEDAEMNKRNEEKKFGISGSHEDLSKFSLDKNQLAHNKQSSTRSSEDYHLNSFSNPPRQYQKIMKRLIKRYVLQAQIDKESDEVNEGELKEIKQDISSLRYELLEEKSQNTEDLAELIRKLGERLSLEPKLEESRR

With `Cc1ccc(C2N(c3ccc(Cl)c(Cl)c3)C(=O)C3CCCN32)o1` (stereo not given), the activation in [1] is 53% (active); in experiment [12], 13.8% (active). Further, the result in experiment [2], in [5], in [6], in [7], in [8] and in experiment [9] was inactive. Further, the call in experiment [10], in experiment [11], in [13], in experiment [15] and in experiment [16] was inactive. Besides, the potentiation was 9% (active) in [3], 22% (active) in experiment [4] and 20% (active) in experiment [14].
In the case of `Cc1ccc(C(=O)NNC(=S)NC(=O)c2ccc(Cl)cc2)cc1`, the result in experiment [1], in experiment [2], in experiment [3], in [4], in [5] and in [6] was inactive. Besides, the result in experiment [7], in [8], in experiment [9], in [11], in [13] and in [14] was inactive. The result in experiment [15] and in experiment [16] was inactive. Moreover, the activation is 29.5% (active) in [10] and 77.8% (active) in experiment [12].
With `Cc1ccc(C)c(S(=O)(=O)N2CCN(C(=O)CCc3nc4ccccc4c(=O)[nH]3)CC2)c1`, the activation in [1] was 153% (active); in [10] it was 39% (active); in experiment [12], 25.2% (active). In addition, the result in experiment [2], in experiment [3], in experiment [4], in experiment [5], in experiment [6] and in experiment [7] was inactive. The outcome in experiment [8], in [9], in experiment [11], in experiment [13], in [14] and in experiment [15] was inactive. In experiment [16], the result was inactive.
On to `Fc1ccc(C2CCNCC2COc2ccc3c(c2)OCO3)cc1` (stereo not given), for which the figures for the activation in experiment [1], in experiment [12] and in [15] were 202% (active), 26.8% (active) and 15.8% (active), respectively. Further, the outcome in experiment [2], in experiment [3], in experiment [4], in [5], in experiment [6] and in experiment [7] was inactive. Further, the result in [8], in [9], in experiment [10], in [11], in experiment [13] and in experiment [14] was inactive. In experiment [16], the outcome was inactive.
Turning to `CN(C)C(CNC(=S)Nc1ccccc1)c1cccnc1` (stereo not given), the activation in experiment [1] is 76% (active); in experiment [2], 82% (active); in experiment [10], 36% (active). Moreover, the outcome in [3], in experiment [4], in experiment [5], in [6], in [7] and in [8] was inactive. Also, the compound was called inactive in experiment [9], in [11], in experiment [12], in [13], in [14] and in experiment [15]. The outcome in experiment [16] was inactive.
Consider `CCOC(=O)[C@@H]1CCNC[C@@H]1c1ccccc1`, for which the activation in experiment [1] is 217% (active); in experiment [2], 83% (active); in experiment [10], 30.5% (active). Also, the outcome in experiment [3], in [4], in [5], in experiment [6], in experiment [7] and in experiment [8] was inactive. In addition, the call in [9], in experiment [11], in [12], in experiment [13], in experiment [14] and in experiment [15] was inactive. Further, the outcome in [16] was inactive.
For the compound `CCOC(=O)C1(CCOc2ccccc2)CCN(Cc2ccc(OC)c(O)c2)CC1`, the results for the activation in [1], in experiment [2] and in experiment [10] were 207% (active), 80% (active) and 66.5% (active), respectively. Further, the outcome in [3], in [4], in experiment [5], in experiment [6], in [7] and in [8] was inactive. Also, the call in [9], in experiment [11], in experiment [12], in [13], in [14] and in [15] was inactive. Moreover, the outcome in [16] was inactive.
Take `COc1cc(OC)cc(C(=O)NCCCN2CCN(CCCNC(=O)c3cc(OC)cc(OC)c3)CC2)c1`: the activation in experiment [1] is 121% (active); in experiment [2], 94% (active); in experiment [10], 31.5% (active); in experiment [12] it was 30.4% (active). The outcome in [3], in experiment [4], in [5], in experiment [6], in [7] and in experiment [8] was inactive. The compound was classed as inactive in [9], in experiment [11], in [13], in experiment [14], in experiment [15] and in experiment [16].
Consider `CC(C)(C)c1ccccc1NC(=O)NC1CCN(Cc2c(F)cccc2Cl)CC1`, for which the activation in [1] was 121% (active); in [10], 36% (active); in experiment [12], 71.5% (active). Moreover, the outcome in experiment [2], in experiment [3], in experiment [4], in experiment [5], in experiment [6] and in experiment [7] was inactive. Besides, the outcome in experiment [8], in experiment [9], in experiment [11], in experiment [13], in experiment [14] and in [15] was inactive. In [16], the result was inactive.
As for `CNC[C@H](CC1CCCCC1)NC[C@H](Cc1ccccc1)NCCC12CC3CC(CC(C3)C1)C2`, the activation is 219% (active) in [1], 63.4% (active) in experiment [12] and 51.7% (active) in [15]. In addition, the outcome in experiment [2], in experiment [3], in [4], in [5], in [6] and in experiment [7] was inactive. The outcome in experiment [8], in experiment [9], in [10], in experiment [11], in experiment [13] and in experiment [14] was inactive. Further, the outcome in experiment [16] was inactive.
On to `Cc1cc(Cl)cc(C)c1OCCCCn1ccnc1`, for which the activation in experiment [1] was 98% (active); in experiment [10] it was 42.5% (active); in experiment [12], 36.8% (active). Also, the outcome in [2], in experiment [3], in [4], in [5], in experiment [6] and in experiment [7] was inactive. Further, the result in experiment [8], in experiment [9], in experiment [11], in experiment [13], in experiment [14] and in experiment [15] was inactive. Also, in experiment [16], the result was inactive.
Take `CCC1(c2ccc(F)cc2)NC(=O)N(CC(=O)c2cc(C)n(C3CC3)c2C)C1=O` (stereo not given): the result in experiment [1], in experiment [2], in experiment [3], in experiment [5], in [6] and in [7] was inactive. Moreover, the result in [8], in experiment [9], in experiment [10], in experiment [11], in experiment [13] and in experiment [16] was inactive. Further, the potentiation in experiment [4] was 16% (active); in experiment [14], 24.5% (active). In addition, the activation in experiment [12] is 27% (active); in [15], 13.8% (active).
Take `CN1CCN(c2ccc(C(F)(F)F)cc2NC(=O)Nc2ccccc2)CC1`: the activation in experiment [1] was 103% (active); in experiment [12], 28.6% (active). The result in [2], in experiment [4], in [5], in experiment [6], in [7] and in experiment [8] was inactive. The outcome in experiment [9], in experiment [10], in experiment [11], in experiment [13], in [15] and in experiment [16] was inactive. The potentiation in experiment [3] is 24% (active); in experiment [14], 33.3% (active).
As to `Cc1c(CN2CCC(n3nccc3NC(=O)C3CC3)CC2)[nH]c2ccccc12`, the results for the activation in [1] and in experiment [10] were 138% (active) and 26% (active), respectively. Also, the result in experiment [2], in experiment [3], in experiment [4], in [5], in [6] and in [7] was inactive. Besides, the result in experiment [8], in experiment [9], in [11], in experiment [12], in experiment [13] and in experiment [14] was inactive. Further, the result in experiment [15] and in experiment [16] was inactive.
`CCCN(CCC)CCCNC(=O)C1CCC(CNS(=O)(=O)c2cccc3nsnc23)CC1` (stereo not given): the activation is 83% (active) in [1], 52% (active) in [2] and 29.2% (active) in experiment [12]. Besides, the outcome in experiment [3], in experiment [4], in experiment [5], in [6], in experiment [7] and in [8] was inactive. The result in experiment [9], in experiment [10], in experiment [11], in experiment [13], in [14] and in experiment [15] was inactive. The outcome in experiment [16] was inactive.

Source of the values: PubChem BioAssay.
